# From paper PMC7862700, “An all-to-all approach to the identification of sequence-specific readers for epigenetic DNA modifications on cytosine”
# Key:
# Assay in all cases: DAPPL (digital affinity profiling via proximity ligation, sequencing); 10 mM Tris-HCl pH 7.5, 50 mM NaCl, 1 mM DTT, 4% glycerol, room temperature, 30 min; GST-TFs on glutathione beads, 16-mer random dsDNA library, 0.1% formaldehyde crosslink after washing; high values mean tight binding
# Details in all cases: protein: recombinant; tags: N-terminal GST; dsDNA, one strand shown
# FLI1 = biological target: T1, FLI1 (Homo sapiens, UniProt Q01543 1-452)
# T1 sequence: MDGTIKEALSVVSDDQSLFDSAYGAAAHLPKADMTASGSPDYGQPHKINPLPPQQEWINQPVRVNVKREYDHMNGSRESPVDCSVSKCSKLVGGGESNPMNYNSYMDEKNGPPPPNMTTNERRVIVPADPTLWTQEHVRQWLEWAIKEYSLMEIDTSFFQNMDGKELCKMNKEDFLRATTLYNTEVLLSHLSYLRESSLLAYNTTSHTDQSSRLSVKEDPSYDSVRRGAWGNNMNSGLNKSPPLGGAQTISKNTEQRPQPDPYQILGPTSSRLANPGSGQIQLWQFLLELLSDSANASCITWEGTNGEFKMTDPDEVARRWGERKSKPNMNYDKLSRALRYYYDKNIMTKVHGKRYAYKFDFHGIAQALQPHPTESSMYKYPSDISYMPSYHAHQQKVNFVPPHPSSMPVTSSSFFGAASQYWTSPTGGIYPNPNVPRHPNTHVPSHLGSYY
# How it was run: (§1)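 After expression in yeast as GST fusions, human transcription factors were bound to glutathione beads, DNA-barcoded and mixed with a tag-only sample. The pools were incubated with 200 nmole of a 16-mer random double-stranded DNA library in Tris/NaCl/DTT/glycerol buffer (30 min, room temperature), washed and crosslinked with 0.1% formaldehyde. Proximity ligation with BsaI/T4 ligase ran for 1 h at 37 °C, before PCR amplification and sequencing on an Illumina NextSeq500. Binding signal is a hexamer's read frequency for a factor divided by its frequency for the tag-only sample.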
# ELK1 = biological target: T2, ELK1 (Homo sapiens, UniProt P19419 1-428)
# T2 sequence: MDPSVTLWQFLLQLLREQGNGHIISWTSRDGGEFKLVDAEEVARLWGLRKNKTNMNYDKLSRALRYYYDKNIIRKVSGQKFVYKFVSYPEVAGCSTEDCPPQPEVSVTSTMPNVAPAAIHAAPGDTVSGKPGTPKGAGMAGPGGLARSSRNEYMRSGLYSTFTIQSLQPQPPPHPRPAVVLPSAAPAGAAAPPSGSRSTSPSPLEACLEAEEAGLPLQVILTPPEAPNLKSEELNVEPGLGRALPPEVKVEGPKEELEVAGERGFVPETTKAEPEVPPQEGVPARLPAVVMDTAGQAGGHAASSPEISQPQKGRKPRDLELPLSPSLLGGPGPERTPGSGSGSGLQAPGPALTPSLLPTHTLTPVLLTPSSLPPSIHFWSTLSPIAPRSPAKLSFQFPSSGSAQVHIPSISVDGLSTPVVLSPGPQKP
# How it was run: as §1
# GABPA = biological target: T3, GABPA (Homo sapiens, UniProt Q06546 1-454)
# T3 sequence: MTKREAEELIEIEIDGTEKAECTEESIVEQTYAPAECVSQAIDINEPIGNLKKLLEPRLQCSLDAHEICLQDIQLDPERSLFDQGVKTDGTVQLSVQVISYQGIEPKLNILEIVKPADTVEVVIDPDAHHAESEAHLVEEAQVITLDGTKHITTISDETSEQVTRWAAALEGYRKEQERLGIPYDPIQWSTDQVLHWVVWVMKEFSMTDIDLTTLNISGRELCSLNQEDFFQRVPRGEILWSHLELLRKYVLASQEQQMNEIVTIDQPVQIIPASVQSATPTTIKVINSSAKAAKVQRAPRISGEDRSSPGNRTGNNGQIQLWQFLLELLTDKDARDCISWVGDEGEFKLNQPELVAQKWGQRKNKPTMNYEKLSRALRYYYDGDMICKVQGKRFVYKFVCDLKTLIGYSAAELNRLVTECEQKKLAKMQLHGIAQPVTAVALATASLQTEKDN
# How it was run: as §1
# ERG = biological target: T4, ERG (Homo sapiens, UniProt P11308 1-479)
# T4 sequence: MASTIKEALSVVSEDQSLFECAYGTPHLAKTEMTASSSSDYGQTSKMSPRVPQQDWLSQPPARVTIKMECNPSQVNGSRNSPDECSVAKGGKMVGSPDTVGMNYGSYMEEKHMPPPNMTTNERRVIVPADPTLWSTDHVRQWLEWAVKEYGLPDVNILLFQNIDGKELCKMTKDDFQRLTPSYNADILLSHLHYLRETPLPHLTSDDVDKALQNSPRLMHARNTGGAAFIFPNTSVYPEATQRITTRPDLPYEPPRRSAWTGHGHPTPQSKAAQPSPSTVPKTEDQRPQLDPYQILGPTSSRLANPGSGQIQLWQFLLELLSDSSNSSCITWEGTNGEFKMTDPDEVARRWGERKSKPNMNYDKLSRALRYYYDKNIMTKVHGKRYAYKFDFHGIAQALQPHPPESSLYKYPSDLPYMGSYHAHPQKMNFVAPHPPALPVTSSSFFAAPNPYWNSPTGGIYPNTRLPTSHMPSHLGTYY
# How it was run: as §1
# ELF1 = ELF1 (Homo sapiens, UniProt P32519 1-619)
# Chain of ELF1 (P32519 whole entry): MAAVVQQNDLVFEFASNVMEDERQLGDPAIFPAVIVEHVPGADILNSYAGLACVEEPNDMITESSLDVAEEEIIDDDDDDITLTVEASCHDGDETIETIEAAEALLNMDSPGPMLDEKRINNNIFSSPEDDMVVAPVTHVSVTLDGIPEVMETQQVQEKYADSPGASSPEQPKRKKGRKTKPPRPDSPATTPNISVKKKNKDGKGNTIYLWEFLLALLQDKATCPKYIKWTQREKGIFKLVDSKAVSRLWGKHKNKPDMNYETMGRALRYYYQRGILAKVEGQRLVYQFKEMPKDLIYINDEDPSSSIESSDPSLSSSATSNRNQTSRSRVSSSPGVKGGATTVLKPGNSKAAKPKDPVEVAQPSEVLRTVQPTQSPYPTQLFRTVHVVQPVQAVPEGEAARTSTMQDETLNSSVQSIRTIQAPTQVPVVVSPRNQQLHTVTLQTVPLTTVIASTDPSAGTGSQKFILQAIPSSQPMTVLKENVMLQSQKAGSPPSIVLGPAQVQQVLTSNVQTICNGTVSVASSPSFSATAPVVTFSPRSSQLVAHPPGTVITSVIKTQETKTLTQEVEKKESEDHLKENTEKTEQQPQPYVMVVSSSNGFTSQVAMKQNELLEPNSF
# How it was run: as §1
# SPIB = SPIB (Homo sapiens, UniProt Q01892 1-262)
# Chain of SPIB (Q01892 whole entry): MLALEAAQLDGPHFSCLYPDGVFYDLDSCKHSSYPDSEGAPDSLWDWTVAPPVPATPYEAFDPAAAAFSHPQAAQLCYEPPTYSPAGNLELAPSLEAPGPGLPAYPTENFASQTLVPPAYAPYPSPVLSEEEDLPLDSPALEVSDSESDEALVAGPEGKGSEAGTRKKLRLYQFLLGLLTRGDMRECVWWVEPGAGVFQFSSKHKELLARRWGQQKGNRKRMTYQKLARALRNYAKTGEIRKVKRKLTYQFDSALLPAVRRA
# How it was run: as §1
# ETV5 = ETV5 (Homo sapiens, UniProt P41161 1-510)
# Chain of ETV5 (P41161 whole entry): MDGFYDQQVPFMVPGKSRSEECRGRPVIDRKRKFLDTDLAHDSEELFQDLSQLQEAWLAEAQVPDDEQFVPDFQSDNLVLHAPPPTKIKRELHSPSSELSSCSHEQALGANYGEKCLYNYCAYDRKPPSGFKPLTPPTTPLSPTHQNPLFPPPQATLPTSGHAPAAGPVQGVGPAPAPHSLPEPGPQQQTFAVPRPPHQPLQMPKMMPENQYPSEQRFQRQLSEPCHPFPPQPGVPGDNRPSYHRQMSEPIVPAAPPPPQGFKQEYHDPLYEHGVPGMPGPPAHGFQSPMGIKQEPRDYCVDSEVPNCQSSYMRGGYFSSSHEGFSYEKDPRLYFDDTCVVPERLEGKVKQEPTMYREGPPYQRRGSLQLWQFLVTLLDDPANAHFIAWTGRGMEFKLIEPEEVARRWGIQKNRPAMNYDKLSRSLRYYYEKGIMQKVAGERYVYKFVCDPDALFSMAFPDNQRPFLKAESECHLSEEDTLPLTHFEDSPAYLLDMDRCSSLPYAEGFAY
# How it was run: as §1
# SPIC = biological target: T5, SPIC (Homo sapiens, UniProt Q8N5J4 1-248)
# T5 sequence: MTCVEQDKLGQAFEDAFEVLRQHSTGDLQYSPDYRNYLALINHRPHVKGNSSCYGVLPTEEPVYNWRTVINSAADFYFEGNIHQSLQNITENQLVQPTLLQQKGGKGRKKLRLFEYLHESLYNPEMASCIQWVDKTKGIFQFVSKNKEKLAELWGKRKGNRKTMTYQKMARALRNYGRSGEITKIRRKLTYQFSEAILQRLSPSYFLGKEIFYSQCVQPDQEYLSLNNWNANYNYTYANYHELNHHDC
# How it was run: as §1
# ELF4 = ELF4 (Homo sapiens, UniProt Q99607 1-663)
# Chain of ELF4 (Q99607 whole entry): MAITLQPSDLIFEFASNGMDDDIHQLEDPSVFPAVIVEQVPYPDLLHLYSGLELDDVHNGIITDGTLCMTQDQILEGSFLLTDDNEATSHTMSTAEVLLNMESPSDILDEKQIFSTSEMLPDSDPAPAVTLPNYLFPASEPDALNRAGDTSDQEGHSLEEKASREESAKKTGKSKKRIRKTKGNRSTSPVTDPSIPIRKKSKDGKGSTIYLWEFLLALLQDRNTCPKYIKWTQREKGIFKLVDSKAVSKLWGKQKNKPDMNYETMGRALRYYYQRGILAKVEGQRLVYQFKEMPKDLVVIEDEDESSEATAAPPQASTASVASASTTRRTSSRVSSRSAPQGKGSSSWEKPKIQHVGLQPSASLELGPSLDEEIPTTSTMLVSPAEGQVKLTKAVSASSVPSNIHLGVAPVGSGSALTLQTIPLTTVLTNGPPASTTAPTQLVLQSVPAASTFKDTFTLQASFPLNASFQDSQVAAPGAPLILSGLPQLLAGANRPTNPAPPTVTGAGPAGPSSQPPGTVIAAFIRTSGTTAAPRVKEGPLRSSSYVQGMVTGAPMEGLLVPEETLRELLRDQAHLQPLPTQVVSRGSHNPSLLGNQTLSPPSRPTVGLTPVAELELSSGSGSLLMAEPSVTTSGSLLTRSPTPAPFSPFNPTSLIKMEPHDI
# How it was run: as §1
# ELK4 = biological target: T6, ELK4 (Homo sapiens, UniProt P28324-2 1-405)
# T6 sequence: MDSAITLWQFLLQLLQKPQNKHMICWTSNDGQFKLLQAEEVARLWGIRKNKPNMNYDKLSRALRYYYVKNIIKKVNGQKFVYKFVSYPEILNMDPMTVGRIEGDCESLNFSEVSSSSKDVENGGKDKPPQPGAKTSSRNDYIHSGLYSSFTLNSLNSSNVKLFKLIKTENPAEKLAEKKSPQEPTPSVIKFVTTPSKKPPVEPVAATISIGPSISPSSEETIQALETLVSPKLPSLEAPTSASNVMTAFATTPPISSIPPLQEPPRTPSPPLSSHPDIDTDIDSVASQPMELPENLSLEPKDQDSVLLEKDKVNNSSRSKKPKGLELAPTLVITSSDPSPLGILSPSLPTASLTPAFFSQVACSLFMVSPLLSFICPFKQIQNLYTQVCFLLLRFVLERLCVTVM
# How it was run: as §1
# ETV2 = biological target: T7, ETV2 (Homo sapiens, UniProt O00321 1-342)
# T7 sequence: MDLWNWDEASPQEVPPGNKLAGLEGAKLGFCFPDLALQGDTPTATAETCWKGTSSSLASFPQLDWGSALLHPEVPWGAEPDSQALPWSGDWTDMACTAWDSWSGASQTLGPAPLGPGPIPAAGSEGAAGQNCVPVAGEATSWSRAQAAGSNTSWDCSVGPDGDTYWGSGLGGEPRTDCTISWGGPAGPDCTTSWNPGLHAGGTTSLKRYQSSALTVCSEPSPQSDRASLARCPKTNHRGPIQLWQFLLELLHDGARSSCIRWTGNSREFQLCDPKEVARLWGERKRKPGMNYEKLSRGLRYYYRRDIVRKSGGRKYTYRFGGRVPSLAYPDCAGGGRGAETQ
# How it was run: as §1
# ELF3 = biological target: T8, ELF3 (Homo sapiens, UniProt P78545 1-371)
# T8 sequence: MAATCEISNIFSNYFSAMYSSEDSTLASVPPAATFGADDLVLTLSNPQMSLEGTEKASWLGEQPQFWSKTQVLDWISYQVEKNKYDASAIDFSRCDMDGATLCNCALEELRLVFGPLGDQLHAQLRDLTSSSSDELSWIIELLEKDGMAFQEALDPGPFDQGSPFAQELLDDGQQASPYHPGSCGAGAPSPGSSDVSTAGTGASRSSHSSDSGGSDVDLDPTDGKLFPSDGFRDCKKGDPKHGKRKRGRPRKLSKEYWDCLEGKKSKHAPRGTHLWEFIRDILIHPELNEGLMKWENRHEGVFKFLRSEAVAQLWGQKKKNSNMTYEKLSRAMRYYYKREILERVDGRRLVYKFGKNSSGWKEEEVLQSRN
# How it was run: as §1
# EHF = biological target: T9, EHF (Homo sapiens, UniProt Q9NZC4 1-300)
# T9 sequence: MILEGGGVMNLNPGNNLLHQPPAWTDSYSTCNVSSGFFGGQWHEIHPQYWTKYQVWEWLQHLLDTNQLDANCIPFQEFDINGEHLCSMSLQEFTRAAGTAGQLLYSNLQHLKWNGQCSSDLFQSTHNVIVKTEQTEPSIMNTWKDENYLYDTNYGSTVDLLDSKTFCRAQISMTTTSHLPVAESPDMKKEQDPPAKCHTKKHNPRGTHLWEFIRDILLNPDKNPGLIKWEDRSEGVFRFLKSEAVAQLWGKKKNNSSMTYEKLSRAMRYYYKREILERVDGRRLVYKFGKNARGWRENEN
# How it was run: as §1
# SPI1 = SPI1 (Homo sapiens, UniProt P17947 1-270)
# How it was run: as §1
# ELK3 = biological target: T10, ELK3 (Homo sapiens, UniProt P41970 1-407)
# T10 sequence: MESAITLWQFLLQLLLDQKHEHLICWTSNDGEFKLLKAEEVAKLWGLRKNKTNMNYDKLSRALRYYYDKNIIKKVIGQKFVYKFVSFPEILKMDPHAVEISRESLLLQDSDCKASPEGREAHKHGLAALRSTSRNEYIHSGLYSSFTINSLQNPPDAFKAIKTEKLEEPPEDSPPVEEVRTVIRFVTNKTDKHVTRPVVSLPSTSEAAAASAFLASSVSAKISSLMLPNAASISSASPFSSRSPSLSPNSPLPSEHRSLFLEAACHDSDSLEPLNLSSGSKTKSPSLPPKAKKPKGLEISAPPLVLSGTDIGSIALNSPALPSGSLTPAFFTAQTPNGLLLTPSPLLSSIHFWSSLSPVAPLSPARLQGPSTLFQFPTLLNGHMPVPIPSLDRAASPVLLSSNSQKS
# How it was run: as §1
# FEV = biological target: T11, FEV (Homo sapiens, UniProt Q99581 1-238)
# T11 sequence: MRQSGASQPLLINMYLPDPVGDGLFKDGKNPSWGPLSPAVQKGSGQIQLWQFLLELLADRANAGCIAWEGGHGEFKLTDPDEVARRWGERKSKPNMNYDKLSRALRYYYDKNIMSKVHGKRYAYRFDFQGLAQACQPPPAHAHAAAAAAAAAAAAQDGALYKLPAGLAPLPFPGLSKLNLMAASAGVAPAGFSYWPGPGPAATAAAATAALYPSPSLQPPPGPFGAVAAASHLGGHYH
# How it was run: as §1
# ETV1 = ETV1 (Homo sapiens, UniProt P50549 1-477)
# Chain of ETV1 (P50549 whole entry): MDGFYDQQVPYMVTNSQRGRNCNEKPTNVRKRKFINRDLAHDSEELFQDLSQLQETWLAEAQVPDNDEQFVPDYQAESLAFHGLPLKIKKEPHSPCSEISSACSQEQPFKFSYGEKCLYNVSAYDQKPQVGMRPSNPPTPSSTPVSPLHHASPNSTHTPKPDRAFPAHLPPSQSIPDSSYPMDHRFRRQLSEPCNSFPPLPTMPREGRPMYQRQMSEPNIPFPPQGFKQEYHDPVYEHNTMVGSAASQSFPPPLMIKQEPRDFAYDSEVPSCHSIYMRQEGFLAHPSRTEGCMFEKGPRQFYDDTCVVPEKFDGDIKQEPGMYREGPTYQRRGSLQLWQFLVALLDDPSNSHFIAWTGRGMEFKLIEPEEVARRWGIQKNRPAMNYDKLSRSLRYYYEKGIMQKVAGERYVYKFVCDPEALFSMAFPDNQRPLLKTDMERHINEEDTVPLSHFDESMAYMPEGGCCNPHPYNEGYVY
# How it was run: as §1
Sequence,binding signal (FLI1),binding signal (ELK1),binding signal (GABPA),binding signal (ERG),binding signal (ELF1),binding signal (SPIB),binding signal (ETV5),binding signal (SPIC),binding signal (ELF4),binding signal (ELK4),binding signal (ETV2),binding signal (ELF3),binding signal (EHF),binding signal (SPI1),binding signal (ELK3),binding signal (FEV),binding signal (ETV1)
GGCCCT,"1.09 fold enrichment (6-mer frequency, TF over GST control)","1.08 fold enrichment (6-mer frequency, TF over GST control)","1.11 fold enrichment (6-mer frequency, TF over GST control)","1.1 fold enrichment (6-mer frequency, TF over GST control)","1 fold enrichment (6-mer frequency, TF over GST control)","1.15 fold enrichment (6-mer frequency, TF over GST control)","1.04 fold enrichment (6-mer frequency, TF over GST control)","1.11 fold enrichment (6-mer frequency, TF over GST control)","1.06 fold enrichment (6-mer frequency, TF over GST control)","1.06 fold enrichment (6-mer frequency, TF over GST control)","1.14 fold enrichment (6-mer frequency, TF over GST control)","1.11 fold enrichment (6-mer frequency, TF over GST control)",–,–,–,–,–
GCTGAC,"1.17 fold enrichment (6-mer frequency, TF over GST control)","1.1 fold enrichment (6-mer frequency, TF over GST control)","1.04 fold enrichment (6-mer frequency, TF over GST control)",–,"1.16 fold enrichment (6-mer frequency, TF over GST control)","1.12 fold enrichment (6-mer frequency, TF over GST control)","1.03 fold enrichment (6-mer frequency, TF over GST control)","1.1 fold enrichment (6-mer frequency, TF over GST control)","1.1 fold enrichment (6-mer frequency, TF over GST control)","1.05 fold enrichment (6-mer frequency, TF over GST control)","1.38 fold enrichment (6-mer frequency, TF over GST control)","1.27 fold enrichment (6-mer frequency, TF over GST control)","1.21 fold enrichment (6-mer frequency, TF over GST control)","1.04 fold enrichment (6-mer frequency, TF over GST control)","1.13 fold enrichment (6-mer frequency, TF over GST control)","1.12 fold enrichment (6-mer frequency, TF over GST control)","1.03 fold enrichment (6-mer frequency, TF over GST control)"
AACACC,"1.19 fold enrichment (6-mer frequency, TF over GST control)","1.18 fold enrichment (6-mer frequency, TF over GST control)","1.11 fold enrichment (6-mer frequency, TF over GST control)","1.15 fold enrichment (6-mer frequency, TF over GST control)","1.11 fold enrichment (6-mer frequency, TF over GST control)","1.16 fold enrichment (6-mer frequency, TF over GST control)","1.04 fold enrichment (6-mer frequency, TF over GST control)","1.02 fold enrichment (6-mer frequency, TF over GST control)","1.14 fold enrichment (6-mer frequency, TF over GST control)","1.13 fold enrichment (6-mer frequency, TF over GST control)","1.15 fold enrichment (6-mer frequency, TF over GST control)","1.09 fold enrichment (6-mer frequency, TF over GST control)","1.12 fold enrichment (6-mer frequency, TF over GST control)","1.04 fold enrichment (6-mer frequency, TF over GST control)",–,"1.15 fold enrichment (6-mer frequency, TF over GST control)","1.13 fold enrichment (6-mer frequency, TF over GST control)"
